From PubChem BioAssay (NCATS)
Records with an inconclusive call do not appear. Values without a mark were called inactive. Calls of active or inactive are those of the source. Calls follow the shape of the dose curve; as a rule, active = well fitted inhibition curve with a large enough effect; inconclusive = small, poorly fitted or top-dose-only effect; inactive = flat fitted curve, though single readings scatter.

test system: Zika virus NS2B-NS3 protease; test: Primary screen GU AMC qHTS for Zika virus inhibitors (AID 1347154); conditions: Zika NS2B-NS3 unlinked protease, AMC fluorogenic substrate; series mostly up to 54.1 µM; activity change, negative = inhibition: at the top concentration; also: nearly all actives have a fitted effect of over 70% in size;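 as to activity change, negative = inhibition: 0% = no-inhibitor control and -100% = no-enzyme control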
In short: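 Unlinked Zika NS2B hydrophilic domain/NS3 protease domain noncovalent complex (25 nM final) in 10 mM Tris-HCl pH 8.0, 0.01% Tween 20, with AMC peptide substrate. Fluorescence (ex 340, em 450 nm) change over 15 min, room temperature; percent inhibition fitted to 4-parameter Hill equation.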
Potency is read from the fitted curve at half-maximal effect.

SMILES	activity change, negative = inhibition	Potency
Cc1cccc(Nc2ccccc2C(=O)O)c1C	-2.51%	–
COc1ccc(O)cc1	-1.98%	–
Cc1cc(NC(=O)C2=C(O)c3ccccc3S(=O)(=O)N2C)no1	-1.22%	–
CC(CN(C)C)C(C)(O)Cc1ccc(Cl)cc1 (configuration not stated)	-7.44%	–
CC(C)c1cc2c(cc1S(=O)(=O)O)[C@@]1(C)CCC[C@@](C)(C(=O)O)[C@@H]1CC2	-2.63%	–
NS(=O)(=O)c1ccc(C(=O)O)cc1	3.94%	–
CCOC(N)=O	-4.18%	–
O=C(CCBr)N1CCN(C(=O)CCBr)CC1	-0.152%	–
Cc1c(I)c(=O)n(-c2ccccc2)n1C	-0.609%	–
OC(CCN1CCCC1)(c1ccccc1)C1CCCCC1 (configuration not stated)	-0.475%	–
O=C(Cn1ccnc1[N+](=O)[O-])NCCO	-2.36%	–
CNc1c2c(nn1C)CCCC2	-7.23%	–
Cn1c(=O)c2c(ncn2CCO)n(C)c1=O	-0.325%	–
CC(=O)N(CC(O)CN(C(C)=O)c1c(I)c(C(=O)NCC(O)CO)c(I)c(C(=O)NCC(O)CO)c1I)c1c(I)c(C(=O)NCC(O)CO)c(I)c(C(=O)NCC(O)CO)c1I (configuration not stated)	-5.77%	–
Cc1cc(OI)c(C(C)C)cc1-c1cc(C(C)C)c(OI)cc1C	-11.5%	–
C[C@]1(Cn2ccnn2)[C@H](C(=O)O)N2C(=O)C[C@H]2S1(=O)=O	-6.63%	–
O=S1(=O)OC(c2ccc(O)cc2)(c2ccc(O)cc2)c2ccccc21	-5.61%	–
CC1CC(OC(=O)c2ccccc2O)CC(C)(C)C1 (configuration not stated)	0.356%	–
CCCCCCCCCCCCCCCCC(C(=O)O)C(O)(CC(=O)O)C(=O)O (configuration not stated)	–	4.05 µM (active)

SMILES	activity change, negative = inhibition	Potency
Cc1cc(O)cc(C)c1Cl	-2.88%	–
COc1cc(O)cc(O)c1	-3.89%	–
CN1CCCN=C1COC(=O)C(O)(c1ccccc1)C1CCCCC1 (configuration not stated)	-4.75%	–
CN1CC(=O)NC1=N	-0.671%	–
CCOC(=O)OC(C)OC(=O)[C@@H]1N2C(=O)[C@@H](NC(=O)[C@H](N)c3ccccc3)[C@H]2SC1(C)C (some centres not stated)	0.203%	–
COC(=O)N/N=C/c1c[n+]([O-])c2ccccc2[n+]1[O-]	-10.9%	–
CC(CSC(=O)c1ccccc1)C(=O)N1C[C@@H](Sc2ccccc2)C[C@H]1C(=O)O (some centres not stated)	7.5% [at 25.8 µM]	–
O=C(O)c1cc(=O)c2ccccc2o1	-1.26%	–
CN/C(=C\[N+](=O)[O-])NCCSCc1csc(CN(C)C)n1	-6.35%	–
NCC1CCC(C(=O)Oc2ccc(CCC(=O)O)cc2)CC1 (configuration not stated)	3.28%	–
COc1nccnc1NS(=O)(=O)c1ccc(N)cc1	3.5%	–
C[N+]1(C)CCCC(OC(=O)C(O)(c2ccccc2)c2ccccc2)C1 (configuration not stated)	-2.33%	–
CCCCCCCCCCCCCCCCN	-3%	–
CC(=O)N(CC(O)CO)c1c(I)c(C(=O)NCC(O)CO)c(I)c(C(=O)NCC(O)CO)c1I (configuration not stated)	-2.08%	–
CC(=O)Nc1cccc(O)c1	0.201%	–
Cc1ccc(C(C)C)c(O)c1	0.0404%	–
COc1ccc2cc(CCC(C)=O)ccc2c1	-0.581%	–
C[C@H]1COc2c(C3(N)CC3)c(F)cc3c(=O)c(C(=O)O)cn1c23	0.638%	–
